# Inconclusive results are not listed. Active and inactive are the calls of the source. The calls were made as follows: active = hit-call score of the fitted dose curve at least 0.9, where 1 is the maximum; inconclusive = response in the unintended direction; inactive = score below 0.9.
# Experiments:
# [1] = TOX21_TR_RXR_BLA_Agonist_Followup_viability: Viability Assessment in the Tox21 Thyroid Hormone Receptor beta Retinoid X Receptor alpha (RXRa) Agonism Beta-lactamase (BLA) Follow-Up Assay (AID 2283970)
# Source text: GeneBLAzer RXRa-UAS-bla HEK293T assay (RXRa-bla) (ThermoFisherScientific Catalog No. K1697) was run in qHTS 1536 well format as a secondary assay for specificity of response in the TOX21_TR_GH3_LUC_Agonist assay.TOX21_TR_RXR_BLA_Agonist_Followup_viability is a component of the TOX21_TR_RXR_BLA_Agonist_Followup assay. This component measures cell viability using the CellTiter-Glo Luciferase-coupled ATP quantitation.The assay component endpoint TOX21_TR_RXR_BLA_Agonist_Followup_viability was analyzed with bidirectional fitting relation to DMSO as the negative control and baseline of activity. Using a type of viability reporter, loss-of-signal activity can be used to understand changes in viability. […]
# Cell Media Required: Growth (90% DMEM/F-12, 10% Fetal Bovine Calf Serum, 100U/ml Penicillin, 100 ug/ml Streptomycin), Assay (10ng/mL sodium selenite, 10 ug/mL humanapo-transferrin, 10 uM ethanolamine, 10 ug/mL insulin, 500 ug/mL bovine serum albumin (BSA))Assay Protocol: RXRa-bla cells were seeded at 2,500/well in 6 uL of the assay medium containing phenol red-free DMEM with 2% charcoal-stripped FBS in 1,536-well black-wall/clear-bottom plates (Greiner Bio-One North America) usinga Multidrop Combi dispenser. […] After 2-h incubation at room temperature, the fluorescence intensity was measured using an Envision plate reader (Perkin Elmer). Data were expressed as the ratio of 460:530 nm.
# [2] = target: Retinoic acid receptor RXR-alpha (Homo sapiens) (UniProt P19793); assay: TOX21_TR_RXR_BLA_Antagonist_Followup_ratio: Tox21 Thyroid Hormone Receptor beta Retinoid X Receptor alpha (RXRa) Antagonism Beta-lactamase (BLA) Follow-Up Assay, Ratio (AID 2283972)
# Retinoic acid receptor RXR-alpha (Homo sapiens), sequence (P19793 whole entry, looked up): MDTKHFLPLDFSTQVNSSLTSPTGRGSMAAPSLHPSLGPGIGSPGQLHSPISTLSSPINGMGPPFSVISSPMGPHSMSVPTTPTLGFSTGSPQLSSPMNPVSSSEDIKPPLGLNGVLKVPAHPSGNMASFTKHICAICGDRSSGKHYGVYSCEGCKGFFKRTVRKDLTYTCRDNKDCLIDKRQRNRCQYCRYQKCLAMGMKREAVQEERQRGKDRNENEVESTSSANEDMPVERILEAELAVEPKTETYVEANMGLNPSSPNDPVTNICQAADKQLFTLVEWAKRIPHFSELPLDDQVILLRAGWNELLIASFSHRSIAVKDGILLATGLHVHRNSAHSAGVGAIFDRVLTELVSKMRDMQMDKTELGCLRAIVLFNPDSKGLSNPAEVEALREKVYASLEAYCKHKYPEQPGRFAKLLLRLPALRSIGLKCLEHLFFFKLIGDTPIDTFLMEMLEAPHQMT
# In short: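 RXRa-UAS-bla HEK293T cells, 2,500/well in phenol red-free DMEM with 2% charcoal-stripped FBS, 5 h attachment, then compounds (11 concentrations, triplicate) for 16 h at 37C; FRET-B/GCCF4-AM substrate 2 h RT; 460:530 nm ratio, loss of signal vs DMSO.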
Compound,outcome [1],outcome [2]
COC(=O)c1ccc(I)cc1S(=O)(=O)NC(=O)Nc1nc(C)nc(OC)n1,inactive,–
CCNc1nc(N)nc(Cl)n1,inactive,–
C[C@]12CC[C@@H]3c4ccc(O)cc4C[C@@H](CCCCCCCCCS(=O)CCCC(F)(F)C(F)(F)F)[C@H]3[C@@H]1CC[C@@H]2O (stereo partly drawn),–,inactive

# Reference: PubChem BioAssay (EPA / NIEHS)
